From PubChem
HepG2 viability = counter-screen for TGF-b inhibitors: cytotoxicity in HepG2 cells; 410,000 tested, 0.76% active; HepG2 CAGA-GFP viability, ATP luminescence, 18 h; Potency, µM (top dose mostly 46.1 µM), hits mostly cytotoxic
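CellTiter-Glo luminescence gave cytotoxicity after 18 hours at 37 degrees C. The cells were HepG2 CAGA-GFP in 1% FBS DMEM, stimulated with 500 pg/mL TGF-beta after compound addition. %Activity was normalised to no-cell wells (complete cell-killing) and DMSO (no toxicity), and curves were fitted and classified.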
TDP1 cell CPT = growth inhibition of DT40 Tdp1-/-;hTDP1 cells with camptothecin (screen for TDP1 inhibitors); chicken DT40 Tdp1-/-;hTDP1 cells + 20 nM CPT, ATP luminescence, 48 h; AID 686979; Potency, µM (titrated, usually from 46.2 µM), hits mostly inhibitors; 420,000 tested, 12% active; further: nearly all actives have a fitted effect of over 55% in size
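Cell growth measured by CellTiter-Glo luminescence after a minimum 48 h, 37 C compound exposure with 20 nM CPT in Tdp1-knockout DT40 cells stably expressing hTDP1, seeded 400/well; qHTS titration format.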
TGFb inhibitor = inhibitors of TGF-b signaling; HepG2 CAGA-GFP TGF-b/SMAD3 reporter, GFP fluorescence, 18 h; TGF-beta stimulated, 500 pg/mL final; Potency, µM (top dose mostly 46.1 µM), hits mostly inhibitors; 410,000 tested, 1.2% active; AID 588855; further: nearly all actives have a fitted effect of over 65% in size
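GFP signal (ex488/em500-530) from TGF-beta-stimulated HEPG2 CAGA-GFP cells, 500 pg/mL final, 18 h at 37 degrees C in DMEM plus 1% FBS, normalized to unstimulated and DMSO-stimulated controls.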
S-ASM inh = blocks human secretory acid sphingomyelinase; P17405; placental ASM, HMU-PC fluorogenic substrate, 60 min; Potency, µM (series often up to 57.5 µM), actives largely listed as inhibitors; 340,000 tested, 0.006% active; AID 504937
Target sequence (P17405 47-631 limits assumed): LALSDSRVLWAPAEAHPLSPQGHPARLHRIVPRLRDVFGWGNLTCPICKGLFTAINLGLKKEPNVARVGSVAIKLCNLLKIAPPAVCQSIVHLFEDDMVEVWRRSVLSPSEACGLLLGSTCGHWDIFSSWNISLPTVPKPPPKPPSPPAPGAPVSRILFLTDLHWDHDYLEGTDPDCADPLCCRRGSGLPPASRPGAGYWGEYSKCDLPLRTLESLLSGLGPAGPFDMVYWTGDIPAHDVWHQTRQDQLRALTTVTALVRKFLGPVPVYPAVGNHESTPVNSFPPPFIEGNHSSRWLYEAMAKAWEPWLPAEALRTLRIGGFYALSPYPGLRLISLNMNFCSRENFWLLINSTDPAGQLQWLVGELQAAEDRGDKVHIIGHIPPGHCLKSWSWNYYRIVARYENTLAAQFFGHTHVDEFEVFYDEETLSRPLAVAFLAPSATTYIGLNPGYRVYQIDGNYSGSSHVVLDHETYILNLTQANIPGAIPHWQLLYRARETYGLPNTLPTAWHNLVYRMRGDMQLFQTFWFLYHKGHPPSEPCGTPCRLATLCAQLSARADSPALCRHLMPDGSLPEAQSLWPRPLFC
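qHTS format. ASM enzyme prepared from human placenta hydrolyses the fluorogenic substrate HMU-PC0 (9 uM final) over 60 min at 37 °C after a 10 min compound preincubation.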
IL-1B inflam inh = blocks inflammasome-driven IL-1 beta release | THP-1 LPS/ATP IL-1B secretion, AlphaLISA, 16 h; stronger effect = lower value | activity change, % at 57.5 µM | 360,000 tested, 4.7% active; in the data active means activity change below about -50%; inconclusive means mostly about -30% to -49%
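Secreted IL-1B measured by AlphaLISA bead assay after 16 h compound exposure of THP-1 cells; compounds (final up to 57.5 uM) added 1 h before LPS (250 ng/mL) and ATP (1.25 mM) stimulation; lower signal means less secretion.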
TDP1 cell noCPT = qHTS for Inhibitors of human tyrosyl-DNA phosphodiesterase 1 (TDP1): qHTS in cells in absence of CPT | DT40 Tdp1-/- hTDP1 cells, no CPT, ATP luminescence, 48 h | Potency, µM (series often up to 46.2 µM), hits mostly inhibitors | 420,000 tested, 15% active; further: nearly all actives have a fitted effect of over 55% in size
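No-CPT arm: Tdp1-/-;hTDP1 DT40 cells (400/well) plus compounds, incubated ≥48 hr at 37 °C. Readout CellTiter-Glo luminescence.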
Of the large screens only hits and unclear results are named; the others gave an inactive call. Shown are actives, neighbours in structure and some others; about 19% of the full set was active somewhere. Unless noted, the call rests on the fitted dose curve; in most records, active means well fitted curve in the direction sought with a large enough effect; inconclusive means small, poorly fitted or top-dose-only effect, or another doubt; inactive means no such curve, though single readings can be large; an effect the other way counts as inactive or inconclusive.

Cc1cc(Oc2ccc3ccccc3c2)nc(SCC(=O)c2ccccc2)n1	TDP1 cell CPT 21µM, TGFb inhibitor inconclusive, TDP1 cell noCPT 18µM
CC(C)NC(=O)CCCN1C(=O)CCn2nc(-c3cccn3C)cc21	none (no result: S-ASM inh, IL-1B inflam inh)
O=C(NC1CCCC1)c1cc(COc2ccc3ncccc3c2)on1	TDP1 cell CPT 3.7µM, TDP1 cell noCPT 2.1µM
O=c1c2c([nH]c3ccccc13)CCCCCC2	TDP1 cell CPT 23µM, TDP1 cell noCPT 16µM
COc1ccc(-c2cn3nc(N4CCC(C(=O)Nc5ccc(C)cc5)CC4)sc3n2)cc1	TDP1 cell CPT inconclusive, TDP1 cell noCPT 20.6µM (no result: S-ASM inh, IL-1B inflam inh)
CC(C)(C)[C@@H]1COC(=O)[C@H](Cc2ccc(F)cc2)CC/C=C\C[C@@H](CC(=O)N(CCO)Cc2ccccc2)C(=O)N1	TDP1 cell CPT 5.8µM, TDP1 cell noCPT 23.1µM
Cc1ccc(C)c(N2CCN(C(=O)Nc3cn(CC(C)C)c(=O)c4ccccc34)CC2)c1	TDP1 cell CPT 13µM, TGFb inhibitor inconclusive, TDP1 cell noCPT 16.4µM (no result: S-ASM inh, IL-1B inflam inh)
COc1ccc(-c2csc(NC3=NCCCCC3)n2)cc1	none
Nc1c(C(=O)OCC(=O)Nc2cccc([N+](=O)[O-])c2)[nH]c(=O)[nH]c1=O	none
COC(=O)c1ccccc1NC(=O)c1nc(S(=O)(=O)Cc2cccc(C)c2)ncc1Cl	TDP1 cell CPT 2.91µM, TDP1 cell noCPT 2.59µM (no result: S-ASM inh, IL-1B inflam inh)
CCNc1ncc2nc(C)c(=O)n(Cc3cccs3)c2n1	none (no result: HepG2 viability, TGFb inhibitor, S-ASM inh, IL-1B inflam inh)
Cc1c(C(=O)OCCOC(C)C)[nH]c2c1C(=O)CC(c1ccco1)C2 (stereo not given)	TDP1 cell CPT 0.0231µM, TGFb inhibitor inconclusive, TDP1 cell noCPT 0.0052µM
CCCc1nc(SCC(=O)Nc2ccccc2)c2c(=O)n(C)c(=O)n(C)c2n1	TDP1 cell CPT inconclusive, TDP1 cell noCPT inconclusive
COc1ccc(/C=C/c2nc3ccccc3n2Cc2ccccc2OC)cc1	TDP1 cell CPT 7.31µM, IL-1B inflam inh -201.0, TDP1 cell noCPT 8.2µM
CCN(CC)S(=O)(=O)c1ccc(Oc2ccc(S(=O)(=O)N(CC)CC)cc2)cc1	TDP1 cell CPT 18.4µM, IL-1B inflam inh inconclusive, TDP1 cell noCPT 5.8µM
COc1ccc(S(=O)(=O)N(C)c2ccc(C(=O)N3CCN(c4ccccc4)CC3)cc2)cc1OC	TDP1 cell CPT 14.6µM, TDP1 cell noCPT 16.4µM (no result: S-ASM inh)
Cc1cc2n(n1)CCC(=O)N2Cc1ccc(C(=O)Nc2ccc(F)cc2F)cc1	TDP1 cell CPT inconclusive, TDP1 cell noCPT inconclusive (no result: S-ASM inh, IL-1B inflam inh)
CCCCCCCCCCCCCCCCCC(=O)OCCO	TDP1 cell CPT inconclusive (no result: HepG2 viability, TGFb inhibitor, S-ASM inh, IL-1B inflam inh)
COc1ccc(Br)cc1/C=N/NS(=O)(=O)c1ccccc1	TDP1 cell CPT 18µM, TGFb inhibitor inconclusive, TDP1 cell noCPT 7.3µM (no result: S-ASM inh)
COC(=O)c1ccccc1NC(=O)COCc1cc(-c2cccs2)on1	TDP1 cell CPT inconclusive, TDP1 cell noCPT inconclusive (no result: S-ASM inh, IL-1B inflam inh)
CCCCc1nn2c(=O)cc(COC(=O)c3ccc(NC(=O)c4ccccc4Cl)cc3)nc2s1	none (no result: S-ASM inh, IL-1B inflam inh)
CCN(CC)S(=O)(=O)c1ccc(N2CCCC2)c(NC(=O)Cc2ccccc2)c1	TDP1 cell CPT inconclusive, TDP1 cell noCPT 14.6µM
COc1ccc(-c2cn3nc(N4CCC(C(=O)Nc5cccc(Cl)c5)CC4)sc3n2)cc1	TDP1 cell noCPT inconclusive (no result: S-ASM inh, IL-1B inflam inh)
O=C(CSCc1ccccc1Cl)NNC(=S)Nc1ccccc1	TDP1 cell noCPT inconclusive
CCOC(=O)c1cccnc1SCC(=O)NCc1ccccc1	none
COc1ccc(CN2C(=O)C(CC(=O)NCCCCc3ccccc3)CC(C(=O)N(C)C)=C2C)cc1 (stereo not given)	TDP1 cell CPT inconclusive, TDP1 cell noCPT 18µM (no result: S-ASM inh)
Cc1cn([C@H]2C[C@H](O)[C@@H](CNCc3ccc(F)c(N4CCOCC4)c3)O2)c(=O)[nH]c1=O	none (no result: S-ASM inh)
O=[N+]([O-])c1ccc(NN=Cc2cccc3ccccc23)cc1	TDP1 cell CPT inconclusive, TDP1 cell noCPT inconclusive
C=CCNC(=O)/C(C#N)=C/c1ccc(OS(=O)(=O)c2ccc(C)cc2)c(OC)c1	TDP1 cell CPT inconclusive, TGFb inhibitor inconclusive, IL-1B inflam inh -79, TDP1 cell noCPT inconclusive
